ALR H2O2 inh: inhibitors of human ALR sulfhydryl oxidase, primary screen, biochemical, H2O2 detection, HRP-luminol luminescence, single point | AID 485317, 2010 | purified ALR, DTT oxidation | FAD-linked sulfhydryl oxidase ALR (Homo sapiens), P55789 | 290,000 compounds, 3.8% hits | inhibition, % (concentration not given with the values);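 active means mean replicate inhibition above about 79%, with every replicate also reaching it, limit read from the data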
Rtt109 HAT inh: inhibitors of C. albicans Rtt109/Vps75 HAT, primary screen, biochemical, ThioGlo CoA-SH fluorescence, plate reader; Histone acetyltransferase RTT109 (Candida albicans (strain SC5314 / ATCC MYA-2876)), …; purified Rtt109/Vps75, 4 h; AID 540336, 2011; inhibition, % at 34.9 µM; 330,000 compounds, 0.16% hits;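 active means inhibition of at least 50% in every replicate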
LANA-H2B inh: blockers of LANA interaction with H2A/H2B – biochemical, FP readout, HTS, primary screen; Protein LANA1 (Human herpesvirus 8 type P (isolate GK18)), Q9QR71; cell-free LANA-H2A/H2B peptide, fluorescence polarization; inhibition, % (no concentration beside the values); 320,000 compounds, 0.6% hits; AID 2629, 2010; in the data active means inhibition mostly above about 10%, no sharp cut-off; inactive means mostly below about 6.7%
PRMT1 inh: PRMT1 methyltransferase inhibitors, primary screen, biochemical, fluorescence polarization; Protein arginine N-methyltransferase 1 (Homo sapiens), Q99873; recombinant PRMT1, activity-based probe fluorescence polarization; inhibition, % at 2.79 µM; 370,000 compounds, 1.3% hits;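 active means inhibition above about 21% made by adding two undisclosed values, limit read from the data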
ABHD5 PLIN5 PPI: ABHD5-PLIN5 interaction inhibitors, primary screen, cell lysate, split luciferase complementation, luminescence | Perilipin-5 (Homo sapiens) + 1-acylglycerol-3-phosphate O-acyltransferase ABHD5 (Homo … | Split G. princeps luciferase complementation, 4 h | inhibition, % at 4 µM | 360,000 compounds, 0.78% hits | AID 602281, 2012;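 active means inhibition above the mean inhibition across every tested compound plus 3 SD, cut at about 22% in these data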
Target sequence (Q00G26 whole entry, looked up): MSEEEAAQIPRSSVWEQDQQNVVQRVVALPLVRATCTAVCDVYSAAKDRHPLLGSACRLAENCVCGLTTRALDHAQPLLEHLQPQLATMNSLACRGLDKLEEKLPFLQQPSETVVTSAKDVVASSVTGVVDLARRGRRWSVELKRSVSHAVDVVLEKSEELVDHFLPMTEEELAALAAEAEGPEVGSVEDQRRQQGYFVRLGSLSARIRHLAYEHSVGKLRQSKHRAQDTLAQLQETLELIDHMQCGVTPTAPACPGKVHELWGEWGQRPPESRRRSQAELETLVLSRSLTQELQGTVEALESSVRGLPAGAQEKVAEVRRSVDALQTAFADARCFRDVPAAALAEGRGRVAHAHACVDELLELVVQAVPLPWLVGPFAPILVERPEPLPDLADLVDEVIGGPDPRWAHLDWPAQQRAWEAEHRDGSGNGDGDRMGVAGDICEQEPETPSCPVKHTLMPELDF
Target sequence (Q8WTS1 whole entry, looked up): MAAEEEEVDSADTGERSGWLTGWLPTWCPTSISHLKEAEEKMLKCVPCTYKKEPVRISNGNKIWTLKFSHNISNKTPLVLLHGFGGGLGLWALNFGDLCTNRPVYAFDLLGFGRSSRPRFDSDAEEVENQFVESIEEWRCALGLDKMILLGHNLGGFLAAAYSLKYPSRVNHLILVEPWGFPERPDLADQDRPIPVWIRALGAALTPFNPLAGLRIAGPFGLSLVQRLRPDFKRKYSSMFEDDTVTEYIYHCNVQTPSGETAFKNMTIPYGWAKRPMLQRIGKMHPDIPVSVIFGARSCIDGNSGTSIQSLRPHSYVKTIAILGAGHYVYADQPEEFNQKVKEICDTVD
rCAG binder: binders of r(CAG) RNA repeats, primary screen, biochemical, fluorescence | r(CAG) RNA repeat, TO-PRO-1 dye displacement fluorescence | inhibition, % at 3 µM | 370,000 compounds, 1.3% hits;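 active means inhibition above the plate cutoff, the mean of all test compounds on that plate plus 3 SD, cut at about 35% in these data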;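 further: higher means more dye released from RNA so lower well fluorescence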
rCAG bind conf: small molecules binding CAG repeat RNA – biochemical, fluorescence, confirmation. 4,300 compounds, 70% hits. shares compounds with rCAG binder. r(CAG) RNA repeat, TO-PRO-1 dye displacement fluorescence. AID 652065, 2013. inhibition, % at 3 µM;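 active means inhibition above a per-plate cutoff, the mean inhibition of sample wells plus 3 SD, cut at about 35% in these data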;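 further: loss of TO-PRO-1 fluorescence as compound displaces dye from 1x1 AA loop RNA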
dCAG dye counter: displacement of TO-PRO-1 from CAG DNA duplex, counter-screen for rCAG RNA repeat binder project, biochemical, fluorescence, TO-PRO-1 dye, d(CAG) DNA oligo; AID 652068, 2013; d(CAG) DNA oligo TO-PRO-1 dye displacement; inhibition, % at 3 µM; shares compounds with rCAG binder; 4,300 compounds, 94% hits;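 active means inhibition above its plate's cutoff, the mean test-well inhibition plus 3 SD, cut at about 4.8% in these data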;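 further: hits displace the dye from DNA and so lower well fluorescence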
A number is an active result; n = inactive; x = no result shown. Sampled rows, rich in hits. Any-hit rate of the full collection: about 5.9%.

SMILES | ALR H2O2 inh | Rtt109 HAT inh | LANA-H2B inh | PRMT1 inh | ABHD5 PLIN5 PPI | rCAG binder | rCAG bind conf | dCAG dye counter
CCOc1ccc(-c2nn3c(-c4ccccc4)nnc3s2)cc1 | n | n | n | n | n | n | x | x
Nc1nc(=O)n(C2CCC(CO)O2)cc1F (stereo not drawn) | x | x | x | n | n | n | x | x
O=C1NC(=Nc2ccccc2Cl)S/C1=C\c1cccc([N+](=O)[O-])c1 | n | n | n | n | n | 54 | 67 | 26
C[C@H]1[C@@H](NC(=O)C2CCCCC2)CC[C@@]23CCCN2C(=O)CCC[C@@H]13 | x | x | x | n | x | x | x | x
CN(CCO)C1CN(Cc2cn(Cc3ccccc3C(F)(F)F)nn2)S(=O)(=O)C1 (stereo not drawn) | x | x | x | n | x | n | x | x
Cn1cc(/C=C2/SC(=O)N(CC(=O)Nc3ccc4c(c3)OCO4)C2=O)c2ccccc21 | n | n | n | n | n | n | x | x
COc1ccc(/C=C/C(=O)Nc2ccc(S(=O)(=O)Nc3onc(C)c3C)cc2)cc1OC | n | n | n | n | n | 39 | 38 | 11
O=C(O)c1ccc(/C=N/NC(=O)c2ccc(CN3c4cccc5cccc(c45)S3(=O)=O)cc2)cc1 | n | n | n | n | n | 67 | 68 | 31
C=CCN1C(=O)[C@H](CC(=O)NCc2ccc(C)o2)[C@@]2(C(=O)OCC)CCCC=C12 | x | x | x | n | x | n | x | x
CCOC1=C/C(=C/c2c(N)n3nc(-c4ccccc4)sc3nc2=O)C=CC1=O | x | n | x | n | n | 49 | 59 | 25
O=S(=O)(c1ccc(Oc2ccc(F)c(Cl)c2)nc1)N1CCOCC1 | n | n | n | n | n | n | x | x
CN(C)S(=O)(=O)c1cccc(NC(=S)N/N=C/c2cc(Br)ccc2O)c1 | x | n | n | n | n | 46 | 55 | 21
O=C(OC1CC2CC1[C@H]1CCCCN1C2=O)N1CCN(C(=O)c2ccccc2)CC1 (stereo partly drawn) | x | x | x | n | n | n | x | x
Cc1ccc(C2C(/C=C3/SC(=S)NC3=O)=C(c3cccs3)Oc3ccccc32)cc1 (stereo not drawn) | 99 | n | n | n | n | 80 | 83 | 51
CC(=O)c1ccc(N2CCN(C(=O)Nc3ccc(C)cc3)CC2)cc1 | n | n | n | n | n | n | x | x
Cc1nc(C(=O)N2CCCC(N3CCN(c4ccccc4C)CC3)C2)cs1 (stereo not drawn) | n | n | n | n | n | n | x | x
O=C(CCN1CCCCC1)c1ccccc1 | n | n | n | n | n | n | x | x
COc1ccc(/C=N/NC(=O)c2cccc(NC(=O)c3ccccc3Cl)c2)cc1OC | n | n | n | n | n | n | x | x
CC(=O)Oc1ccc(N(C(C)=O)S(=O)(=O)c2ccccc2)c2ccccc12 | x | x | x | n | n | n | x | x
O=C(CN1CCN(c2ccccc2O)CC1)Nc1cc(S(=O)(=O)N2CCCC2)ccc1Cl | n | n | n | n | n | n | x | x
CCCCNC(=O)C1c2cc(OC)c(OC)cc2C(=O)N(C)C1c1ccc(OC)cc1 (stereo not drawn) | n | n | n | n | n | n | x | x
C=CCNC1CCC12CCC(c1ccccc1)CC2 (stereo not drawn) | x | x | x | n | x | x | x | x
Cc1ccc(S(=O)(=O)N2[C@@H](c3ccc4c(c3)OCO4)C(C(=O)O)=C[C@H]2CC2CCCC2)cc1 | x | n | x | n | n | 67 | 61 | 25
O=C(O)c1ccc(Cl)c(S(=O)(=O)N(Cc2ccccc2)c2ccc(Cl)cc2)c1 | n | n | n | n | n | 73 | 65 | 26
N#CCC(=O)Nc1sc2c(c1C(N)=O)CCCC2 | 90 | n | n | n | n | 35 | n | 4.5
SMILES | ALR H2O2 inh | Rtt109 HAT inh | LANA-H2B inh | PRMT1 inh | ABHD5 PLIN5 PPI | rCAG binder | rCAG bind conf | dCAG dye counter
O=C(Nc1ccc(S(=O)(=O)Nc2nccs2)cc1)c1cc(-c2ccccn2)nc2ccccc12 | n | n | n | n | n | 66 | 61 | 26
Cc1ccc(NS(=O)(=O)c2ccc(C)c(C(=O)Nc3ccc(S(=O)(=O)Nc4onc(C)c4C)cc3)c2)cc1 | x | n | x | n | n | 64 | 70 | 35
CCOC(=O)Cc1cc(=O)n(-c2nc3ccccc3s2)[nH]1 | 97.6 | n | n | n | n | 73.5 | n | 12.2
COC(=O)c1scc(S(=O)(=O)C(C)C)c1N/N=C(\C#N)C(=O)c1ccc(Cl)cc1 | n | n | n | n | n | 51 | 61 | 23
O=C(CN(c1cccc(Br)c1)S(=O)(=O)c1ccccc1)N/N=C/c1cc([N+](=O)[O-])ccc1O | n | n | n | n | n | 77 | 89 | 62
CN(C)CCCN1C(=O)c2cc3ccccc3cc2C1=O | n | n | n | n | n | n | x | x
O=[N+]([O-])c1ccc(S(=O)(=O)Nc2nc(-c3ccccc3)cs2)cc1 | n | n | n | n | n | 66 | 41 | 11
CCOC(=O)c1ccc(NC(=O)CC2S/C(=N/N=C/c3c[nH]c4ccccc34)NC2=O)cc1 (stereo not drawn) | n | n | n | n | n | 78 | 85 | 47
CC(C)C[C@H](NC(=O)N1CCn2c1nc1ccccc12)C(=O)N1CCCCC1 | n | n | n | n | n | n | x | x
O=C(O)c1ccccc1NS(=O)(=O)c1ccc2ccccc2c1 | n | n | n | n | n | 38.6 | n | 6.1
Cn1c(=O)[nH]c(=O)c2c1nc(SCCN1CCCCC1)n2Cc1ccccc1 | n | n | n | n | n | n | x | x
CCOC(=O)c1sc(-n2[nH]c(C)cc2=O)nc1C | n | n | n | n | n | 78 | 47 | 13
CCS(=O)(=O)c1ccc(O)c(NC(=O)c2ccc(S(=O)(=O)N3CCCCCC3)cc2)c1 | n | n | n | n | n | 37 | 46 | 11
CCOC(=O)[C@]12CCC=C1N(Cc1cccc3ccccc13)C(=O)[C@H](CC(=O)NCCc1ccccc1OC)C2 | x | x | x | n | n | n | x | x
O=S(=O)(Nc1ccc(C(O)(C(F)(F)F)C(F)(F)F)cc1)c1cccs1 | x | x | x | n | x | x | x | x
Fc1ccccc1-c1n[nH]c(=S)n1N=Cc1cccc(OCc2ccccc2)c1 | x | x | x | n | x | 73 | 64 | 24
